The campaign covered roughly 310,000 compounds. About 14,000 (4.5%) showed an effect of 50% or more. Effects have a minus sign here. The list comes from a sample in which strong results are over-represented; it also holds similar structures and randomly drawn compounds.
Target: human ether-à-go-go-related gene (hERG) potassium channel (human, UniProt Q12809)
Assay: primary screen, population patch clamp on CHO cells stably expressing hERG; higher = less effect of the substance
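Further: peak tail current of the secondary pulse compared with the same well before compound.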

Sequence of human ether-à-go-go-related gene (hERG) potassium channel (Q12809 whole entry, looked up): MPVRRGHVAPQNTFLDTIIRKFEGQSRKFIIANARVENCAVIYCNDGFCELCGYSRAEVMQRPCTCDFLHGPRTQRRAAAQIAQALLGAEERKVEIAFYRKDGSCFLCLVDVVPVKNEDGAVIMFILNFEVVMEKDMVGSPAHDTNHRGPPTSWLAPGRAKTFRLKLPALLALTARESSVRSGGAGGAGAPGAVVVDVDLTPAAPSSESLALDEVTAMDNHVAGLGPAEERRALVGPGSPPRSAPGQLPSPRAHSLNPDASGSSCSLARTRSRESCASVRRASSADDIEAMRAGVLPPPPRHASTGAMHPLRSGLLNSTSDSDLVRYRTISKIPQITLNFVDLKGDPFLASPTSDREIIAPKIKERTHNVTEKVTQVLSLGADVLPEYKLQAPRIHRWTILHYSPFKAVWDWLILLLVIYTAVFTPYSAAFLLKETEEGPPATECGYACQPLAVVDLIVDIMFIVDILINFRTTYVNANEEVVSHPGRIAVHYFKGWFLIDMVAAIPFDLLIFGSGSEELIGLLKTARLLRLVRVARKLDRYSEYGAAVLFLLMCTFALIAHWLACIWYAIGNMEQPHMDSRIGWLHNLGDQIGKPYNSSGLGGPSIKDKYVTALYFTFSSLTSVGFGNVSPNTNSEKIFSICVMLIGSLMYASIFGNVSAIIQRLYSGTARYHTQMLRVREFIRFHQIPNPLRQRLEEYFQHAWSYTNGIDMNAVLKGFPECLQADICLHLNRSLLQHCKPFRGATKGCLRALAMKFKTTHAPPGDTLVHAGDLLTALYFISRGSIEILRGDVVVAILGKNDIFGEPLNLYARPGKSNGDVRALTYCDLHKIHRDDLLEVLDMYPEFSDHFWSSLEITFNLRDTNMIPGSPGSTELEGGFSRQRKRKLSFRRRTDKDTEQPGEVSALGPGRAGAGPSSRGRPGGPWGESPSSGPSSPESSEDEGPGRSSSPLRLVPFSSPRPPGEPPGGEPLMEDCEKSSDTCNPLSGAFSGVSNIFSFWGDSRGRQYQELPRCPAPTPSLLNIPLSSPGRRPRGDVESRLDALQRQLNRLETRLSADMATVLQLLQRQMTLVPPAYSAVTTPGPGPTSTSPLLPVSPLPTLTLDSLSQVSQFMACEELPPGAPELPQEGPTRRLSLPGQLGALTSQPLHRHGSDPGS

SMILES	hERG current change (%, negative = inhibition) at 10uM [%]
CCOc1cc2c(cc1OCC)-n1cccc1C(c1ccc(OC)c(OC)c1)NC2.Cl (stereo not shown)	-30.2
CC(OC(=O)c1ccc(NS(=O)(=O)c2cccs2)cc1)C(=O)N(C)C1CCCCC1 (stereo not shown)	-0.558
COc1cc(NC(=O)c2ccc(F)cc2)c(OC)cc1Cl	3
CCc1c(C)nc2ncnn2c1N1CCC(C(=O)Nc2ccc(C)cc2)CC1	-55.9
Cl.O=C(CCN1CCCCC1)Nc1cccc(Cl)c1	-35.9
O=C(COC(=O)c1cc([N+](=O)[O-])ccc1N1CCOCC1)Nc1ccc(Cl)cc1	-28.2
CCCCNC(=O)c1ccc(CS(=O)(=O)c2ccc(OC)cc2)o1	-7
COc1ccc(-c2ncc(CN3CCN(CCC(C)C)C(CCO)C3)cn2)cc1 (stereo not shown)	-43.4
CC(C)c1ccc(Oc2cccc(C(=O)/C(C#N)=C/N(C)C)c2)cc1	-14.6
N#Cc1ccc(C2=CC(=O)C[C@H](c3ccc(Cl)cc3)C2)cc1	-71.9
CCOC(=O)C1CCCN(C(=O)c2ccc(CS(=O)(=O)c3ccc(C)cc3)o2)C1 (stereo not shown)	-20.4
C=CCN(CC=C)C(=O)C1CCN(S(=O)(=O)c2ccc(-n3cnnn3)cc2)CC1	-54.4
CS(=O)(=O)NC1CCN(Cc2ccccc2)CC1	-2.95
O=C(O)/C=C\C(=O)O.OCCN1CCN(C2CCC(c3ccc(F)cc3)c3ccc(F)cc32)CC1 (stereo not shown)	-44.5
O.Oc1cc(O)c2c(c1)O[C@H](c1ccc(O)c(O)c1)[C@@H](O)C2	17.4
CCCN(CCC)CCN1C(=O)C2C(C(=O)Nc3cccc(SC)c3)C3C=CC2(O3)C1C(=O)NC1CCCCC1 (stereo not shown)	-68.2
COc1cc(/C=N/N(C)C2=NS(=O)(=O)c3ccccc32)cc(OC)c1OC	7.82
CCOc1ccc2[nH]c3c(NCCC(C)C)ncnc3c2c1	7.2
Cc1cc(NC(=O)CCC(=O)N(Cc2ccccc2)C2(C(=O)NC3CCCCC3)CCCC2)no1	21.1
COc1ccc(/C=C/C(=O)Nc2ccccc2C(F)(F)F)cc1OC	-4.62
CC(=O)n1cc([C@H]2C=C(C(=O)O)O[C@@H](OCCCCO)C2)c2ccccc21	0.0595
O=C(COC(=O)C12CC3CC(CC(C3)C1)C2)Nc1ccc([N+](=O)[O-])cc1Br	8.64

SMILES	hERG current change (%, negative = inhibition) at 10uM [%]
OCC[C@@H]1C[C@@H](O)[C@H](O)[C@@]2(CCCO2)O1	6.76
CCN(CC)CCC(c1cc(OC)c(OC)c(OC)c1)c1c(OC)cc(OC)c2c(C)cc(=O)oc12 (stereo not shown)	-48.5
CN1CCN(C(=O)C(C(=O)c2ccc(F)cc2)n2ccccc2=O)CC1 (stereo not shown)	-1.24
O=C(Nc1ccccc1N1CCCC1)c1ccc2ccccc2c1	8.73
COc1ccc(CN2CCCN(C)CC2)c(OC)c1C	11.1
CCOc1ccc(NC(=O)C2CCCN(C(=O)Nc3ccccc3)C2)cc1 (stereo not shown)	2.35
COc1ccc(C2(c3ccc(OC)cc3)NC(=O)N(CC(=O)NC3(C#N)CCCCC3)C2=O)cc1	-42.4
ClC1(Cl)CC1CSc1nnc(-c2ccncc2)o1 (stereo not shown)	-16.3
CCOc1ccc(C(=S)N2CCCC2)cc1	-7.78
Cc1ccc(OCC(=O)N2CCN(S(=O)(=O)c3ccc(Cl)cc3)CC2)c([N+](=O)[O-])n1	-48.8
CC(=O)c1cccc(NC(=O)/C(=C\c2cccnc2)NC(=O)c2ccco2)c1	-10.6
C/C(=N\NC(=O)CN1CCN(S(=O)(=O)c2ccc(C)cc2)CC1)c1ccc(O)cc1	-6.97
CCOC(=O)N1CCN(c2nnc(-c3ccccc3)c3ccccc23)CC1	-22
COC(=O)c1c(NC(=O)C(C)C)sc2c1C(C(=O)OC)CC2 (stereo not shown)	11.8
COc1ccc(NC(=S)N(CCCN2CCC(C)CC2)Cc2cccs2)cc1	-68.2
S=C(Nc1ccccc1)N1CCN(C2CCCCC2)CC1	-2.89
CCN(CC)S(=O)(=O)c1ccc(N2CCCC2)c(NC(=O)C2=COCCO2)c1	-40
COCc1cc(=O)n2[nH]cc(-c3ccccc3)c2n1	9.45
Cn1c(=O)c2c(ncn2CC(=O)OCc2ccccc2)n(C)c1=O	-6.21
CC1CCCC(C)N1CCCNC(=O)Cn1ncc2c3ccccc3n(C)c2c1=O (stereo not shown)	-36.9
C=CCn1c(SCC(=O)N2CCN(c3ccc(F)cc3)CC2)nnc1-c1ccco1	-70.2
CCCn1c(NCc2ccc3c(c2)OCO3)nc2ccccc21	12.6

SMILES	hERG current change (%, negative = inhibition) at 10uM [%]
O=C(CCC(=O)N1CCN(c2ccccc2F)CC1)c1ccc(F)cc1	-35.4
CCCN(CCC)CCCNC(=O)c1ccc2c(Cl)c3c(nc2c1)CCC3	-29.1
C=C(C)C(=O)Nc1ccc2c(c1)OCCOCCOCCO2	-26.4
CC(OC(=O)CCc1nc2ccccc2c(=O)[nH]1)C(=O)c1ccc(C(C)(C)C)cc1 (stereo not shown)	-12.3
Cc1[nH]c(=O)[nH]c1C(=O)CCCCC(=O)O	-57.7
Cc1ccc(S(=O)(=O)N(C)c2ccccc2C(=O)Nc2c(F)cccc2F)cc1	3.31
O=C1C2C3C=CC(C3)C2C(=O)N1c1n[nH]c(-c2cccnc2)n1 (stereo not shown)	11.1
CC(C)N(C(=O)COC(=O)CNC(=O)c1ccc(Br)cc1)c1ccccc1	-15.5
COc1ccc(CCNC(=O)C2CCCN(c3ncnc4c3nc3n4CCCCC3)C2)c(OC)c1 (stereo not shown)	-42.8
O=C(CN1CCN(c2ccc([N+](=O)[O-])cc2)CC1)Nc1nccs1	-65.6
CNC(=O)[C@@]1(Cc2ccccc2)C=C[C@@H](C)N1C(C)=O	5.07
CCCn1c(=N)c(C(=O)NCc2ccc3c(c2)OCO3)cc2c(=O)n3cccc(C)c3nc21	-76.5
COc1ccc(-c2nn(-c3ccccc3)cc2CN(C)CCn2ccnc2C)c(F)c1	-57.6
CS(=O)(=O)n1nc(-c2cccnc2)nc1NCc1ccccc1	43.9
S=C(NCC1CCCO1)Nc1ccccc1 (stereo not shown)	25.5
O=C(/C=C/c1cccc([N+](=O)[O-])c1)NC1CC2CCC1C2 (stereo not shown)	-24.7
O=C(Nc1cc(Cl)ccc1-n1cncn1)c1cccc(S(=O)(=O)N2CCOCC2)c1	-61.9
COc1cc(OC)c(CN2CCC(CO)(CCOc3ccccc3)CC2)c(OC)c1	-86.4
COc1ccc2c(c1)C(c1ccccc1)=NNC(c1ccco1)=N2	-15.7
CCN1CCN(C(=O)c2ccccc2N(C)S(=O)(=O)c2ccc(C)cc2)CC1	2.03
